{"source": "PubChem BioAssay (NCATS)", "key": {"[1]": {"assay": "Viability qHTS for spleen associated tyrosine kinase inhibitor (SYKi) naive MV4-11 cells (AID 1963823); further: nearly all actives have a fitted effect of over 40% in size; further: potency means the concentration at half of the fitted maximal effect", "summary_of_the_method": "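SYKi-naive MV4-11 AML cells, 500 per well, were exposed to library compounds for 72 hr at 37 C, 5% CO2. Viability was then read by CellTiter-Glo luminescence after 10 min at room temperature.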"}, "[2]": {"biological_target": "Cytochrome P450 3A7 (Homo sapiens) (UniProt P24462)", "sequence (P24462 whole entry, looked up)": "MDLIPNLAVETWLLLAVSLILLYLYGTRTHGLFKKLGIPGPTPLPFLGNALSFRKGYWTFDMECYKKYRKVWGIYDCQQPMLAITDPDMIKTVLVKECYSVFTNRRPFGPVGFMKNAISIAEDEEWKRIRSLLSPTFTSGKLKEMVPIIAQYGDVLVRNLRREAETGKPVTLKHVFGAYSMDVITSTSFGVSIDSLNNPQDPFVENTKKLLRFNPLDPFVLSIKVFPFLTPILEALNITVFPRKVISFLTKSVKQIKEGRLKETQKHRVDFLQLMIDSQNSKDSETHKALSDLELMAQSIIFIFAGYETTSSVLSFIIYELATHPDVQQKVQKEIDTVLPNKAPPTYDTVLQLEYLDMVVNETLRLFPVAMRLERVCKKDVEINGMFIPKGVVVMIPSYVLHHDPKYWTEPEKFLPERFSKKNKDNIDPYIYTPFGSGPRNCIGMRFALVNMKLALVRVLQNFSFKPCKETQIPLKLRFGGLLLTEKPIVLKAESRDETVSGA", "assay": "Cytochrome P450 family 3 subfamily A member 7 (CYP3A7) small molecule antagonists: luciferase biochemical qHTS assay (AID 1963596); further: nearly all actives have a fitted effect of over 40% in size; further: potency means the concentration at half of the fitted maximal effect", "summary_of_the_method": "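Recombinant CYP3A7 P450-Glo luminescent assay: enzyme-proluciferin substrate mix preincubated with compound 10 min at room temperature, reaction started with NADPH regeneration system for 1 h. Luciferin detected by luminescence; ketoconazole as positive control.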"}, "[3]": {"assay": "Cellular viability qHTS for adrenocortical cancer (ACC) cell line SW-13 (AID 1963989);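 further: cells grown in serum-free medium with ITS supplement; nearly all actives have a fitted effect of over 65% in size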", "details": "SW-13 ACC cells viability, CellTiter-Glo, 48 h; activity (max response): hits give low values", "summary_of_the_method": "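48 h treatment, SW-13 in ITS/DMEM serum-free; doses up to 46 uM; readout CellTiter-Glo luminescence; curve fit four-parameter logistic.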"}, "[4]": {"assay": "Cellular viability qHTS for adrenocortical cancer (ACC) cell line NCI-H295R (AID 1963990); further: nearly all actives have a fitted effect of over 60% in size; further: potency means the concentration at half of the fitted maximal effect", "summary_of_the_method": "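Compound titrations (up to 46 uM final) are applied to NCI-H295R cultures for 48 h at 37C. Viable cell number is estimated by CellTiter-Glo signal, normalised to DMSO and doxorubicin controls.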"}}, "note": "Records with an inconclusive call do not appear. Entries that show only a call come without a potency. Unmarked numbers belong to inactive results. Activity calls are given as the source filed them. The call rests on the fitted dose curve; in most records, active means well fitted curve in the direction sought with a large enough effect; inconclusive means small, poorly fitted or top-dose-only effect, or another doubt; inactive means no such curve, though single readings can be large; an effect the other way counts as inactive or inconclusive."}
{"smiles": "CC[C@@H](C)[C@H]1C(=O)O[C@H](C(C)C)C(=O)N(C)[C@@H](C(C)C)C(=O)O[C@H](C(C)C)C(=O)N(C)[C@@H](C(C)C)C(=O)O[C@H](C(C)C)C(=O)N1C", "values": [{"measurement": "Potency", "setting": "[1]", "result": "5.44 µM (active)"}]}
{"smiles": "CCN[C@@H](C)Cc1ccccc1", "values": [{"measurement": "Potency", "setting": "[2]", "result": "inactive"}, {"measurement": "activity (max response)", "setting": "[3]", "result": -5.58, "unit": "%"}, {"measurement": "Potency", "setting": "[4]", "result": "inactive"}]}
{"smiles": "CCCC1CCCCN1", "note": "(centres undefined)", "values": [{"measurement": "Potency", "setting": "[2]", "result": "inactive"}, {"measurement": "activity (max response)", "setting": "[3]", "result": 12.1, "unit": "%"}, {"measurement": "Potency", "setting": "[4]", "result": "inactive"}]}
{"smiles": "COC(=O)[C@@]1(C)C(=O)C=C[C@]2(C)c3c(O)cc(C(C)C)cc3[C@H](O)[C@@H](OC(C)=O)C12", "note": "(some centres undefined)", "values": [{"measurement": "Potency", "setting": "[1]", "result": "11.2 µM (active)"}]}
{"smiles": "Oc1ccc2c3c1O[C@H]1[C@@H](O)C=C[C@H]4[C@@H](C2)NCC[C@@]341", "values": [{"measurement": "Potency", "setting": "[2]", "result": "inactive"}, {"measurement": "activity (max response)", "setting": "[3]", "result": -14.8, "unit": "%"}, {"measurement": "Potency", "setting": "[4]", "result": "inactive"}]}
{"smiles": "S=C(NC1CCCCC1)N1CCC(c2cnc[nH]2)CC1", "values": [{"measurement": "Potency", "setting": "[1]", "result": "inactive"}]}
{"smiles": "C=C(C)[C@@]12O[C@@H]1[C@@]1(C)C(=C[C@H]2O)CC[C@@H](O)[C@@H]1C", "values": [{"measurement": "Potency", "setting": "[1]", "result": "inactive"}]}
{"smiles": "C=C1C2(C)CC3C(C)(O)C4=CC(=O)OC(C)(C)C4=CCC3(C)C13C(=O)OC(C)C3(O)C2=O", "note": "(centres undefined)", "values": [{"measurement": "Potency", "setting": "[1]", "result": "inactive"}]}
{"smiles": "C[C@]12CCC(=O)C=C1CC[C@@H]1[C@@H]2[C@@H](O)C[C@]2(C)C(=O)CC[C@@H]12", "values": [{"measurement": "Potency", "setting": "[1]", "result": "inactive"}]}
{"smiles": "C[C@]12CC[C@H](O[C@@H]3O[C@H](CO)[C@@H](O)[C@H](O)[C@H]3O)CC1=CC[C@@H]1C2CC[C@]2(C)[C@@H](C3=CC(=O)OC3)CC[C@]12O", "note": "(some centres undefined)", "values": [{"measurement": "Potency", "setting": "[1]", "result": "2.73 µM (active)"}]}
{"smiles": "CC1CCCC(O)CCC/C=C/c2cc(O)cc(O)c2C(=O)O1", "note": "(centres undefined)", "values": [{"measurement": "Potency", "setting": "[1]", "result": "14.3 µM (active)"}]}
{"smiles": "CCOP(=O)(OCC)Oc1ccc2c(C)cc(=O)oc2c1", "values": [{"measurement": "Potency", "setting": "[1]", "result": "inactive"}]}
{"smiles": "Nc1ccc([N+](=O)[O-])cc1", "values": [{"measurement": "Potency", "setting": "[2]", "result": "inactive"}, {"measurement": "Potency", "setting": "[4]", "result": "inactive"}]}
{"smiles": "COc1ccn(C)c(=O)c1C#N", "values": [{"measurement": "Potency", "setting": "[1]", "result": "inactive"}]}
{"smiles": "CN(CC[C@H](N)CC(=O)N[C@H]1C=C[C@@H](n2ccc(N)nc2=O)O[C@@H]1C(=O)O)C(=N)N", "values": [{"measurement": "viability (% of control)", "setting": "[1]", "result": "83.5% [at 9.25 µM]"}]}
{"smiles": "CCN[C@@H](C)Cc1cccc(C(F)(F)F)c1", "values": [{"measurement": "Potency", "setting": "[2]", "result": "inactive"}, {"measurement": "activity (max response)", "setting": "[3]", "result": -3.94, "unit": "%"}, {"measurement": "Potency", "setting": "[4]", "result": "inactive"}]}
{"smiles": "CCCCC(CC)COC(=O)c1ccccc1C(=O)OCC(CC)CCCC", "note": "(centres undefined)", "values": [{"measurement": "Potency", "setting": "[2]", "result": "inactive"}, {"measurement": "activity (max response)", "setting": "[3]", "result": 14, "unit": "%"}, {"measurement": "Potency", "setting": "[4]", "result": "inactive"}]}
{"smiles": "CCCSP(=O)(OCC)SCCC", "values": [{"measurement": "Potency", "setting": "[1]", "result": "0.016 µM (active)"}]}
{"smiles": "NC(=O)c1cc([N+](=O)[O-])cc([N+](=O)[O-])c1", "values": [{"measurement": "Potency", "setting": "[2]", "result": "11 µM (active)"}, {"measurement": "activity (max response)", "setting": "[3]", "result": -5.23, "unit": "%"}, {"measurement": "Potency", "setting": "[4]", "result": "3.66 µM (active)"}]}
{"smiles": "O=[N+]([O-])c1ccc([As](=O)(O)O)cc1", "values": [{"measurement": "Potency", "setting": "[2]", "result": "inactive"}, {"measurement": "activity (max response)", "setting": "[3]", "result": 4.1, "unit": "%"}, {"measurement": "Potency", "setting": "[4]", "result": "inactive"}]}
{"smiles": "N#CC(O[C@@H]1O[C@H](CO[C@@H]2O[C@H](CO)[C@@H](O)[C@H](O)[C@H]2O)[C@@H](O)[C@H](O)[C@H]1O)c1ccccc1", "note": "(some centres undefined)", "values": [{"measurement": "Potency", "setting": "[2]", "result": "inactive"}, {"measurement": "activity (max response)", "setting": "[3]", "result": -16.1, "unit": "%"}, {"measurement": "Potency", "setting": "[4]", "result": "inactive"}]}
{"smiles": "CC1=CC2/C=C(\\C)CCC(O)C(O)/C=C/C(=O)C23C(=O)NC(CC(C)C)C3C1C", "note": "(centres undefined)", "values": [{"measurement": "Potency", "setting": "[1]", "result": "1.26 µM (active)"}]}
{"smiles": "O=[N+]([O-])c1c(Cl)c(Cl)cc(Cl)c1Cl", "values": [{"measurement": "Potency", "setting": "[2]", "result": "inactive"}, {"measurement": "activity (max response)", "setting": "[3]", "result": -0.162, "unit": "%"}]}
{"smiles": "CC[C@H]1C2CC3[C@@H]4N(C)c5ccccc5[C@]45C[C@@H]([C@H]2[C@H]5O)N3[C@H]1O", "values": [{"measurement": "Potency", "setting": "[1]", "result": "inactive"}]}
{"smiles": "O=C(NCCN1CCC2(CC1)C(=O)NCN2c1cccc(F)c1)c1ccc2ccccc2c1", "values": [{"measurement": "Potency", "setting": "[1]", "result": "9.2 µM (active)"}]}
{"smiles": "CN1CN(c2ccccc2)C2(CCN(CCCC(=O)c3ccc(F)cc3)CC2)C1=O", "values": [{"measurement": "Potency", "setting": "[1]", "result": "inactive"}]}
